Measurements: PubChem BioAssay (Tox21)
Results filed as inconclusive are left out. Where a call stands in place of a potency, no number is given. More than one record can exist for a structure, and the calls need not agree. The source made the active and inactive calls. The call rests on the fitted dose curve; in most records, active means well fitted cell-killing curve with a large enough effect in the repeat runs; inconclusive means weak or mixed curves; inactive means no such curve, though single readings can be large or run the other way.

Test: qHTS assay to identify small molecule antagonists of the androgen receptor (AR) signaling pathway - cell viability counter screen (AID 743033; further: nearly all actives have a fitted effect of over 45% in size)
Conditions: AR-bla HEK293 viability, CellTiter-Glo luminescence, 16 h; series mostly up to 58.5 µM
Excerpt: National Center for Advancing Translational Sciences [NCATS]
NIH Chemical Genomics Center [NCGC]
U.S. Environmental Protection Agency [EPA]
National Institutes of Environmental Health Sciences [NIEHS]
National Toxicology Program [NTP]
U.S. Food and Drug Administration [FDA]
Androgen receptor (AR), a nuclear hormone receptor, plays a critical role in AR-dependent prostate cancer and other androgen related diseases. Endocrine disrupting chemicals (EDCs) and their interactions with steroid hormone receptors like AR may cause disruption of normal endocrine function as well as interfere with metabolic homeostasis, reproduction, developmental and behavioral functions. To identify the compounds that inhibit AR signaling, GeneBLAzer AR-UAS-bla-GripTite cell line (Invitrogen, Carlsbad, CA, USA) containing a beta-lactamase reporter gene under control of an Upstream Activator Sequence (UAS) stably integrated into HEK293 cells was used to screen the Tox21 10K compound library. The cytotoxicity of the Tox21 compound library against the AR-bla cell line was tested in parallel by measuring the cell viability using CellTiter-Glo assay in the same wells.
Tox21 Assay Protocol Summary:
AR-bla cells were dispensed at 2,000 cells/5 uL of assay medium per well into black wall/clear-bottom 1536-well plates using a Multidrop Combi (ThermoFisher Scientific, Waltham, MA) dispenser. After the assay plates were incubated at a 37C and 5% CO2 for 4 hr, 23 nL of compounds dissolved in DMSO, positive controls or DMSO only was transferred to the assay plate by a Pintool station (Kalypsys, San Diego, CA), followed by addition of 1 uL of agonist (R1881) in culture medium using a Bioraptr Flying Reagent Dispenser (FRD) workstation (Beckman Coulter, Indianapolis, IN, USA). The plates were incubated at a 37C and 5% CO2 for 16 h. After 1 uL of LiveBLAzerTM B/G FRET substrate was added using a Bioraptr FRD, the plates were incubated at room temperature for 2 h and fluorescence intensity was measured by an Envision plate reader (PerkinElmer, Shelton, CT). For cell viability readout that measures cytotoxicity, 4 ul/well of CellTiter-Glo reagent was added into the assay plates using a Bioraptr FRD. After 30 min incubation at room temperature, the luminescence intensity in the plates was measured using a ViewLux (PerkinElmer) plate reader.
Potency means the concentration at half of the fitted maximal effect.

Row | Compound | Potency
1 | Cc1cccnc1 | inactive
2 | CCCCCCCCCCCCc1ccccc1 | inactive
3 | O=c1[nH]nnc2ccccc12 | inactive
4 | CC(=O)c1ccccc1 | inactive
5 | O=C(O)[C@H](O)[C@@H](O)[C@H](O)[C@H](O)CO | inactive
6 | COc1ccc(Nc2ccccc2)c(C)c1 | inactive
7 | CCN(CC)c1ccc(C(=O)c2ccccc2C(=O)O)c(O)c1 | inactive
8 | O=C1CCC(N2C(=O)c3ccccc3C2=O)C(=O)N1 (stereo not given) | inactive
9 | CC[C@H](C)C(=O)O[C@H]1C[C@@H](C)C=C2C=C[C@H](C)[C@H](CC[C@@H]3C[C@@H](O)CC(=O)O3)[C@H]21 | 31.3 µM (active) and inactive
10 | CCCCC(CC)COC(=O)C(C#N)=C(c1ccccc1)c1ccccc1 (stereo not given) | inactive
11 | C#CCN(C)Cc1ccccc1 | inactive
12 | CCCCOC(=O)COc1ccc(Cl)cc1Cl | inactive
13 | CN(C)CCOCCN(C)C | inactive
14 | Cc1ccc(N(C)C)cc1 | inactive
15 | O=C(O)c1ccccc1C(c1ccc(O)cc1)c1ccc(O)cc1 | inactive
16 | CN(C)CCCN | inactive
17 | Fc1ccc(Br)cc1 | inactive
18 | C[C@H]1C[C@H]2[C@@H]3CCC4=CC(=O)C=C[C@]4(C)[C@@]3(F)[C@@H](O)C[C@]2(C)[C@@]1(O)C(=O)CO | inactive
19 | O=c1[nH]c(=O)n([C@H]2C[C@H](O)[C@@H](CO)O2)cc1Br | inactive
20 | FC(F)(F)c1ccc(Cl)c(Cl)c1 | inactive

Row | Compound | Potency
21 | C[C@H]1C[C@@H]2[C@H]([C@@H](O)C[C@@]3(C)[C@H]2CC[C@]3(O)C(=O)CO)[C@@]2(C)C=CC(=O)C=C12 | inactive
22 | C=C(C)C(=O)OCCOCCOCCOC(=O)C(=C)C | inactive
23 | O=C(O)c1ccc2c(c1)C(=O)OC2=O | inactive
24 | CCCCC(CC)COC(=O)CCCCC(=O)OCC(CC)CCCC (stereo not given) | inactive
25 | CC(=O)Nc1ccccc1 | inactive
26 | CC(=O)Nc1cccc(O)c1 | inactive
27 | COc1ccc(Cl)cc1C(=O)NCCc1ccc(S(=O)(=O)NC(=O)NC2CCCCC2)cc1 | inactive
28 | CCCCN(CCCC)CCCC | inactive
29 | Nc1ccccc1[N+](=O)[O-] | inactive
30 | O=P(OC(CCl)CCl)(OC(CCl)CCl)OC(CCl)CCl | inactive
31 | c1ccc(OCCOc2ccccc2)cc1 | inactive
32 | CC(C)CC(=O)CC(C)C | inactive
33 | COS(C)(=O)=O | inactive
34 | O=C(OCCOCCOC(=O)c1ccccc1)c1ccccc1 | inactive
35 | CCCCCOC(C)=O | inactive
36 | C[Si](O[Si](C)(C)C)O[Si](C)(C)C | inactive
37 | Cc1occc(=O)c1O | inactive
38 | CN(C)CCC(c1ccccc1)c1ccccn1 (stereo not given) | inactive
39 | CCCCCCCCCCCCCCO | inactive
40 | CCN(CC)CCCC(C)Nc1ccnc2cc(Cl)ccc12 (stereo not given) | inactive
